Compounds with a hit are over-represented: about 1.1% of the library has one in this group of screens.
HTR5A inv ag = inverse agonist of human HTR5A in OPRM1-OPRD1 counter-screen. P47898. HTR5A cell line, luminescence, inverse agonism. inhibition, % at 9.3 µM. actives 0.083% (n = 340,000); in the data active = inhibition mostly above about 23%, no sharp cut-off; inactive = mostly below about 18%;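 also: 0% = cells with DMSO and 100% = no-cell wells with DMSO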
Target sequence (P47898 whole entry, looked up): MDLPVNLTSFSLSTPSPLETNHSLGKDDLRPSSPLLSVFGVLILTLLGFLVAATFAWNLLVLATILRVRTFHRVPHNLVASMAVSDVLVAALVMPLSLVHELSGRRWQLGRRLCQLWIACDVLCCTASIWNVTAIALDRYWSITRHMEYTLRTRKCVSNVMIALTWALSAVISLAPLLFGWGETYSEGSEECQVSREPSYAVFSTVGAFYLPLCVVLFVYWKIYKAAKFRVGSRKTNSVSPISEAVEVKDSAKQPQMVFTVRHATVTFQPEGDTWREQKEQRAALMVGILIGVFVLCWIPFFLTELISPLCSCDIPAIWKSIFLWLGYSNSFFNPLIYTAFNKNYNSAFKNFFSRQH
OPRM1-OPRD1 inv = inverse agonist of human OPRM1-OPRD1 heterodimerization; inhibition, % at 9.3 µM; P35372+P41143; AID 504357; actives 0.21% (n = 340,000); cell-based MOR-DOR heterodimer luminescence, inverse agonism; in the data active = inhibition above about 22%, passing the limit was not always enough;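 also: 0% = cells with DMSO and 100% = wells without cells with DMSO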
OPRM1-OPRD1 ag = agonists of human mu-delta opioid receptor heterodimerization | AID 504326 | cells, OPRM1-OPRD1 heterodimerization, luminescence | actives 0.3% (n = 340,000) | P35372+P41143 | activation, % at 9.3 µM; in the data active = activation above about 18%;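 also: 0% = vehicle-treated cells and 100% = reference agonist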
HTR5A ag ctr = activates human HTR5A in OPRM1-OPRD1 agonist counter-screen | activation, % at 9.3 µM | actives 0.61% (n = 340,000) | AID 504692 | HTR5A agonist assay, luminescence, cell-based; in the data active = activation mostly above about 9.5%, no sharp cut-off; inactive = mostly below about 7.6%;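 also: 0% = cells with vehicle only and 100% = reference agonist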
* = called active by the depositor.

SMILES	HTR5A inv ag	OPRM1-OPRD1 inv	OPRM1-OPRD1 ag	HTR5A ag ctr
CCN(CC)CCCNC(=O)C1CCC(CNS(=O)(=O)c2ccc(Cl)cc2)CC1 (stereo unspecified)	9	10	-2	-2
COc1cc(C(=O)Nc2cccc3c2CCCC3)cc(OC)c1OC	-4	14	-3	1
COc1ccc(C2C(C#N)=C3NC(=O)c4c(sc5c4CCCCC5)N3C3=C2C(=O)CC(C)(C)C3)cc1 (stereo unspecified)	-6	-12	2	2
CC/C(Cc1ccccc1)=N\NC(=O)c1cc([N+](=O)[O-])cc([N+](=O)[O-])c1	-6	-47	7	2
COC(=O)c1cccc2c1NC(=O)C2=O	21	26	-5	-4
CCOc1ccc(-c2c(C(=O)N/N=C/c3ccc(C)o3)nnn2-c2nonc2N)cc1	0	17	-3	0
COc1cc(NC(=O)Cn2nc(C(F)(F)F)c(Br)c2C)cc([N+](=O)[O-])c1	-40	-55	10	12*
CCOC(=O)c1sc2ncnc(Nc3cccc(C(=O)O)c3)c2c1C	-9	5	-1	2
Cc1cc(NC(=O)c2cc3cccc([N+](=O)[O-])c3[nH]2)ccc1F	-36	-30	6	12*
CCc1ccccc1NS(=O)(=O)c1ccc(OC)c2ncccc12	-35	-21	4	9.2*
Cc1ccc2nc(N(CCN(C)C)C(=O)c3ccc4c(c3)OCCO4)sc2c1	-40	13	-2	14*
CC1Nc2ncnc(N3CCN(c4ccccc4)CC3)c2N(Cc2ccc(Br)cc2)C1=O (stereo unspecified)	69*	71*	-13	-25
COc1ccc2c(CC(=O)Nc3ccccc3OC)coc2c1	3	17	-3	-1
COc1ccc(CC(=O)Nc2cccc(-c3nnc(-c4ccc(C)cc4)o3)c2)cc1OC	-38	-113	20*	17*
COCCn1c(SCC(=O)NCc2ccccc2)nc2ccccc21	-8	-21	3	3
CCN(CC)S(=O)(=O)c1ccc(NC(=O)COc2c(OC)cccc2OC)cc1	3	2	0	13*
COc1ccc(NS(=O)(=O)c2cc(C(=O)O)ccc2C)cc1	-29	5	-1	12*
N/C(Cc1ccc(Cl)cc1)=N\OC(=O)c1ccc2ccccc2c1	-81	-160	27*	34*
CC(=O)Nc1nonc1NC(C)=O	6	0	0	-2
Cc1ccc(S(=O)(=O)NCc2ccc(C(=O)N3CCN(c4ccc([N+](=O)[O-])cc4)CC3)cc2)cc1	0	-20	4	11*
CN(C)S(=O)(=O)c1ccc(C(=O)N2CCN=C2SCc2ccccc2)cc1	-31	0	0	13*
CC(=O)Nc1cc(OC(C)=O)c2nonc2c1OC(C)=O	-11	-134	23*	10
CC(c1ccccc1)C(NC(=O)OCC1c2ccccc2-c2ccccc21)C(=O)O (stereo unspecified)	12	8	-1	-5
COc1ccccc1C(=O)NC(CCSC)C(=O)OCC(=O)N1CCCC1=O (stereo unspecified)	1	7	-2	0
COc1cc([N+](=O)[O-])c2nc(C(=O)O)ccc2c1	-9	15	-3	2
SMILES	HTR5A inv ag	OPRM1-OPRD1 inv	OPRM1-OPRD1 ag	HTR5A ag ctr
CCOC(=O)c1c(C)[nH]c(=S)c(C#N)c1-c1ccc(OC)cc1	6	13	-2	-3
COc1cc(NC(=O)c2ccccc2)ccc1NC(=O)c1cc2ccccc2o1	13	-28	6	-4
O=C(NCC1(c2ccccc2)CCCC1)C(=O)NCC1(c2ccccc2)CCCC1	9	-3	1	9.9*
COc1cccc(NC(=O)CSCC(=O)Nc2ccccc2)c1	-6	8	-2	-3
Cn1ccc(C(=O)NC(=S)N2CCSCC2)n1	6	14	-3	-4
NC(N)=NCCCS(=O)(=O)Nc1ccc(Nc2c3ccccc3nc3cc([N+](=O)[O-])ccc23)cc1	-16	-11	3	4
CC(c1ccccc1)C1CC(=O)N(c2ccccc2)C1=O (stereo unspecified)	36*	35*	-7	-12
O=C(CCl)N(C/C=C/c1ccccc1)c1ccc2c(c1)OCCO2	-180	-174	38*	71*
CCCC(=O)C1=C(O)C(C(=O)OC)C(C)(C)CC1=Nc1cccc2ccccc12 (stereo unspecified)	-27	-26	4	10*
O=C(Nc1nc(-c2cc(F)ccc2F)cs1)C1=NN(c2ccccc2)C(=O)CC1	3	9	-2	-1
O=C(NNC(=O)c1cccc2ccccc12)c1ccc(-c2ccccc2)cc1	-52	-33	6	13*
O=Cc1[nH]c2ccccc2c1N(C(=O)CCl)c1ccc([N+](=O)[O-])cc1	6	18	-4	2
CCc1c(C)nc2ncnn2c1N1CCCC(C(=O)Nc2ccc(NC(C)=O)cc2)C1 (stereo unspecified)	-26	-10	2	13*
COc1cccc(CNC(=O)CCN2C(=O)[C@@H]3Cc4ccccc4CN3C2=O)c1	-5	10	-2	-4
O=C(CN1c2ccccc2Sc2ccccc21)N/N=C/c1ccc(Cl)cc1Cl	-15	3	0	4
O=C(NCCc1ccncc1)Nc1ccccc1	-5	13	-3	13*
CCCCc1c(C)nn(-c2nnc3c4ccccc4n(C)c3n2)c1C	-42	-45	8	12*
Cc1cccc(C(=O)OCC(=O)NCCNC(=O)COC(=O)c2cccc(C)c2C)c1C	15	1	0	-1
O=C1Nc2ccccc2/C1=N/N=C/c1cccc(O)c1	19	5	-1	3
O=C(O)CNS(=O)(=O)c1ccc2c(c1)Cc1cc(S(=O)(=O)NCC(=O)O)ccc1-2	-7	17	-4	2
CCOC(=O)c1ccc(Nc2nc(C)nc3c2nnn3Cc2ccccc2)cc1	-29	-25	5	8.5*
CCC(CC)NC(=O)c1nn(Cc2ccccc2)c(=O)c2ccccc12	-26	-35	5	9.8*
COc1ccc(CNC(=O)CN2C(=O)C(C)N(c3ccc(C)cc3)C2=O)cc1 (stereo unspecified)	-8	8	-1	12*
O=C(CCl)N=c1sccn1Cc1ccccc1Cl	-252	-330	66*	85*
CCN1C(=O)C(CC(=O)Nc2ccc(F)cc2)N(Cc2ccco2)C1=S (stereo unspecified)	6	13	-3	-3
SMILES	HTR5A inv ag	OPRM1-OPRD1 inv	OPRM1-OPRD1 ag	HTR5A ag ctr
CC(C)(C)OC(=O)N1CCC[C@H]1C(=O)Nc1ccc(C#N)cc1	-37	3	-1	9.6*
O=C(O)c1ccc(N/N=C/c2ccc(-c3ccccc3)cc2)cc1	-10	7	-1	13*
NC(=O)c1c(NC(=O)c2cccnc2)sc2c1CCCCC2	-11	9	-2	-1
COc1cccc(C(=O)COc2ccc3ccc(=O)oc3c2)c1	-33	9	-1	12*
Cc1cccc(N(Cc2ccccc2)C(=O)CCl)c1	-181	-368	67*	65*
Cc1ccccc1NC(=O)Cc1nc(COC(=O)C(C)C)cs1	8	12	-2	2

Screening results from PubChem.
